39 compounds from PubChem BioAssay (NCATS) can be followed below.

Results filed as inconclusive are left out. Unmarked numbers belong to inactive results. Active and inactive are the calls of the source. The call rests on the fitted dose curve; tested in HEK293 reporter line.
On the % scale 0 is the no-effect control and ±100 the full control effect; potency means the concentration at half of the fitted maximal effect.

The nature of the assay: qHTS for Inhibitors of the Functional Ribonucleoprotein Complex (vRNP) of Lymphocytic Choriomeningitis Arenaviruses (LCMV): Viability assay - alamar blue signal for LCMV Primary Screen (AID 1347085). Further: nearly all actives have a fitted effect of over 80% in size. To be noted: alamar blue viability counter-screen, LCMV vRNP screen cells; series mostly up to 57.5 µM; activity change, negative = lower viability: at the top concentration.
Turning to `CC(c1c(O)c2ccccc2[nH]c1=O)C1(C)CCC(O)C(C)(C)O1` (centres undefined), the “activity change, negative = lower viability” value was 2.22%. For the compound `C[C@]12CCC(=O)C=C1[C@@H]1CC1[C@H]1[C@H]3[C@@H]4C[C@H]4[C@@]4(CCC(=O)O4)[C@@]3(C)CC[C@H]12` (some centres undefined), the “activity change, negative = lower viability” value is 18.7%. On to `COc1cccc(OC)c1C(=O)O`, for which the “activity change, negative = lower viability” value was -25.8% [at 115 µM].

In the case of `COc1ccc(C(=O)/C=C/c2ccc(O)cc2)c(O)c1CC=C(C)C`, the “activity change, negative = lower viability” value was 9.76%. Same read-out and setting: with `CCCCCCCCCCCC(=O)OCC` the figure was -2.66% [at 115 µM]; with `COc1cc(C/C=C\c2ccccc2)c(OC)cc1O`, 5.56%. Take `COc1c2c(cc3oc(C)cc(=O)c13)OC(C(C)(C)OC1OC(CO)C(O)C(O)C1O)C2` (centres undefined): the “activity change, negative = lower viability” value was -2.69%. With `O=C1NC(=S)NC1=Cc1ccc(O)cc1`, the “activity change, negative = lower viability” value was 18.1%.

As to `COc1cc(O)c2c(=O)c3c(OC)c(O)ccc3oc2c1`, the “activity change, negative = lower viability” value was -1.19%. In the case of `CNc1nc(-c2ccc3c(N)n[nH]c3c2)cc(N2C[C@@H](C(=O)NC3CCCCC3)CC[C@@H]2C)n1`, the Potency was 38.5 µM (active).

With `CC(=O)O[C@H]1C2[C@@H](OC(=O)Cc3ccccc3)[C@@H](C)C[C@]2(OC(C)=O)C(=O)/C(C)=C/[C@@H]2[C@H](CC[C@@]13CO3)C2(C)C` (some centres undefined), the “activity change, negative = lower viability” value was 16.2% [at 24.7 µM].

`COc1cc2c(c(OC)c1OC)-c1c(cc3c(c1OC)OCO3)CC(C)C(C)(O)C2OC(=O)c1ccccc1` (centres undefined): the “activity change, negative = lower viability” value was 4.32% [at 24.7 µM]. `C/C(=C\COc1ccc2ccc(=O)oc2c1)CC[C@@H](O)C(C)(C)O`: the “activity change, negative = lower viability” value was 4.86%. Still for that read-out and setting: with `C=CCCCCCCCCCCCC(O)CC(O)COC(C)=O` (centres undefined) the figure was 12.5%. The same measure, in the same setting: for `C=C[C@H]1[C@H](O[C@@H]2O[C@H](CO)[C@@H](O)[C@H](O)[C@H]2O)OC=C2C(=O)OCC[C@]21O` the value was 0.0278%; for `CC(C)CCOC(=O)c1ccccc1`, 16.2% [at 115 µM]. As for `CC12CCC(=O)C=C1CCC1C2C(O)CC2(C)C(O)CCC12` (centres undefined), the “activity change, negative = lower viability” value is 2.12%. The same measure, in the same setting: for `COC(=O)C1=CO[C@@H](O)[C@@H]2C(CO)=CC[C@@H]12` the value was -9.2%; for `CC(=O)Nc1ccccc1O`, 16.4% [at 115 µM].

Turning to `CCCCCCCCCCCC`, the “activity change, negative = lower viability” value was 12.6% [at 115 µM]. On the same count and under the same terms, for `CC(C)C1Oc2cc3oc(=O)ccc3cc2C1=O` (centres undefined) the value was 13.7%; for `COc1c2ccoc2nc2c(OC)c(O[C@@H]3O[C@H](C)[C@@H](O)[C@@H](O)[C@H]3O)ccc12`, -11.4%; for `COc1c(O)cc2c(=O)oc3c(OC)c(O)cc4c(=O)oc1c2c34`, 5.27%. Take `C/C(=C\COc1c2ccoc2cc2oc(=O)ccc12)CCC(O)C(C)(C)O` (centres undefined): the “activity change, negative = lower viability” value was 1.51%.

Regarding `CC(C)=CCCC(C)CC(=O)O` (centres undefined), the “activity change, negative = lower viability” value is -132% [at 115 µM]. `C=CC(C)=CCC=C(C)C`: the “activity change, negative = lower viability” value is 5.44% [at 115 µM]. For the compound `O=c1cc(-c2ccccc2)c2c(O)cc(O)cc2o1`, the “activity change, negative = lower viability” value was 16.1%. Still for that read-out and setting: with `COc1cc(CCc2ccccc2)c(C(=O)O)c(O)c1CC=C(C)C` the figure was 2.67%. With `CC1=C(C(=O)O)N2C(=O)C(NC(=O)CCCC(=O)O)C2SC1` (centres undefined), the “activity change, negative = lower viability” value was -2.48%. Regarding `CCCCN`, the “activity change, negative = lower viability” value is -6.79%. On to `C=C(C)C(O)COc1c2occc2c(OC)c2ccc(=O)oc12` (centres undefined), for which the “activity change, negative = lower viability” value was 0.76%. Regarding `C=C1[C@H](n2cnc3c(=O)[nH]c(N)nc32)C[C@H](O)[C@H]1CO`, the “activity change, negative = lower viability” value was 11.5%. Take `CCC(C)(C)O`: the “activity change, negative = lower viability” value was 6.07% [at 115 µM]. Take `CC1(C)CCC[C@@](C)([C@H]2CC[C@]3(C)[C@@H]2[C@H](O)C[C@@H]2[C@@]4(C)CC[C@H](O)C(C)(C)[C@@H]4CC[C@]23C)O1`: the “activity change, negative = lower viability” value was 2.5%. With `CCOC(=O)[C@H](CCc1ccccc1)N[C@@H](C)C(=O)N1CCCC1C(=O)O` (some centres undefined), the “activity change, negative = lower viability” value was -6.1%.

Take `COc1cc(C)cc(O)c1`: the “activity change, negative = lower viability” value was 5.67% [at 115 µM]. On the same count and under the same terms, with `O=C1C=CC[C@H](/C=C/C[C@@H](O)C[C@H](O)CCc2ccccc2)O1` the figure was -7.82%; with `c1ccc(C(NCc2cccnc2)(c2ccccc2)c2ccccc2)cc1`, 55.3%; with `CCCC(=O)OC`, 18.3% [at 115 µM].
